High-throughput results (PubChem)
A selection: hits, their analogues and other compounds. The true share with any hit is near 4%.
Mtb UGM inh: M. tuberculosis UGM enzyme inhibitors, primary screen, biochemical, fluorescence polarization, single point; inhibition, % at 10 µM; AID 504406, 2011; hit rate 0.06% among 320,000; purified UGM, fluorescence polarization probe displacement; in the data active means inhibition above about 10%, passing the limit was not always enough
Mtb FBA inh: Mtb FBA enzyme inhibitors, primary screen, biochemical, fluorescence, strain H37Rv | purified M. tuberculosis FBA, fluorescence read-out | inhibition, % at 1 µM | hit rate 2.3% among 360,000 | AID 588726, 2011; in the data active means inhibition above about 27%
RecA intein inh: Mtb RecA intein splicing inhibitors, primary screen, biochemical, fluorescence, HTS | Protein RecA (Mycobacterium tuberculosis (strain ATCC 25618 / H37Rv)), P9WHJ3 | AID 2221, 2009 | hit rate 0.75% among 290,000 | cell-free RecA intein splicing | inhibition, % (test concentration not listed); in the data active means inhibition above about 30%
Rv3671c protease: Rv3671c serine protease inhibitors, primary screen, biochemical, fluorescence polarization, M. tuberculosis H37Rv; P9WHR9; inhibition, % at 5.96 µM; hit rate 0.048% among 320,000; AID 2606, 2010; in the data active means inhibition above about 38%;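 further: extracellular domain of Rv3671c used as enzyme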
Mtb bLac sens: beta-lactam sensitization of Mtb H37Rv, H37Rv; AID 434955, 2010; hit rate 0.27% among 330,000; inhibition, % at 25 µM; M. tuberculosis H37Rv growth with meropenem, percent inhibition;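 further: growth measured after seven days incubation then overnight dye step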
GDH-TPI counter: GDH-TPI coupling enzyme inhibitors, primary screen, artefact control for M. tuberculosis FBA inhibitor project, biochemical, absorbance, full deck; inhibition, % at 4.8 µM; hit rate 1.2% among 360,000; GDH-TPI coupled enzyme counterscreen, NADH absorbance; AID 588335, 2011; in the data active means inhibition above about 30%
GFP chromophore: counter-screen: blocks GFP chromophore formation, dose response, counter-screen, biochemical, fluorescence, homogeneous; cell-free GFP chromophore formation; hit rate 83% among 2,100; shares compounds with RecA intein inh; EC50, µM
A number is an active result; – = inactive; · = no result shown; + = active, no number. Unless noted, how the calls were made is not given here.

SMILES | Mtb UGM inh | Mtb FBA inh | RecA intein inh | Rv3671c protease | Mtb bLac sens | GDH-TPI counter | GFP chromophore
CCCc1nn(C)c2c1C(c1cccnc1)C(C#N)=C(N)O2 (stereo unspecified) | – | – | 60 | – | – | – | 24
Nc1ccc(/C=C/C(=O)c2cccs2)cc1 | – | – | – | – | – | – | ·
Cc1ccccc1N/N=C1\CCCNC1=O | – | – | – | – | – | – | ·
CC1(c2ccccc2Br)NC(=O)N(CC(=O)NC2CCCCC2)C1=O (stereo unspecified) | – | – | · | – | – | – | ·
COc1ccc2c(c1)-c1nc(/N=C/c3c(O)ccc4ccccc34)sc1CC2 | · | – | 51.1 | · | · | – | –
CCOC(=O)c1oc2nc(CC(C)C)c3c(c2c1N)CCC3 | – | 178.4 | 31.4 | – | – | – | –
CC(C)Cn1c(N)c(S(=O)(=O)c2cccs2)c2nc3ccccc3nc21 | · | 142 | 47 | · | · | – | 29
CCOC(=O)C1=C(C)NC(SCc2cc(=O)[nH][nH]2)=C(C#N)C1c1cccs1 (stereo unspecified) | – | – | 70 | – | – | – | 20
O=c1c(Cl)c(Cl)cnn1Cc1ccccc1Cl | – | · | 38.2 | – | – | · | 20.1
[O-]C1=N/[N+](=C/c2ccc(Cl)c(Cl)c2)CC1 | – | – | 36 | – | – | – | 38
CNc1cc(Cl)c2nonc2c1[N+](=O)[O-] | · | – | 86 | · | · | – | 7.7
Cc1ccc(C2C(C#N)=C(N)Oc3n[nH]c(-c4cccs4)c32)cc1 (stereo unspecified) | – | – | 66 | – | – | – | 7.6
O=C(Cc1ccccc1F)Nc1nc2ccccc2[nH]1 | – | – | 38 | – | – | – | –
O=C(CCl)c1ccc(Cc2ncc(C(F)(F)F)cc2Cl)s1 | – | – | 79.2 | – | – | – | 3.38
Cc1ccc(-c2[nH]nc3c2C(c2ccsc2)C(C#N)=C(N)O3)cc1 (stereo unspecified) | – | – | 65 | – | – | – | 1.8
COC(=O)[C@H](Cc1ccccc1)NS(=O)(=O)c1ccc(F)cc1Br | · | – | · | · | · | – | ·
Cc1cc(=O)n2nc(N3CCCC(C(=O)NC4CCC(C)CC4)C3)sc2n1 (stereo unspecified) | – | – | – | – | – | – | ·
CCOC(=O)CN1C(=O)C(CC)Oc2ccccc21 (stereo unspecified) | – | – | – | – | – | – | ·
O=C1CC(NC(=O)C(F)(F)F)=NN1c1ccccc1 | – | – | 90 | – | – | – | 16
O=C1C(Cl)=C(N2CCOCC2)C(=O)N1c1ccc(Br)cc1 | – | – | 53 | – | – | – | 2.5
O=C(Nc1ncn[nH]1)c1c(Cl)ccc(Cl)c1Cl | – | – | – | – | – | – | ·
CCCCN1C(=O)/C(=C/c2ccc(N(C)C)cc2)C(=O)N(Cc2ccco2)C1=O | – | – | – | – | – | – | ·
CN(C)C(=O)c1ccc(NC(=O)CN2C(=O)NC3(CCCc4ccccc43)C2=O)cc1 (stereo unspecified) | – | – | – | – | – | – | ·
O=C(NCc1ccco1)c1cc2ccc(O)cc2oc1=O | – | + | – | – | – | – | ·
Cc1nc(-c2ccc3c(c2)OCO3)cs1 | – | – | – | – | – | – | ·
SMILES | Mtb UGM inh | Mtb FBA inh | RecA intein inh | Rv3671c protease | Mtb bLac sens | GDH-TPI counter | GFP chromophore
CC(C)Cc1nc2oc3c(NCC4CCCO4)ncnc3c2c2c1CCC2 (stereo unspecified) | – | – | – | – | – | – | ·
COc1ccc(-c2noc(N3CCCC(C(=O)Nc4cc(F)ccc4F)C3)n2)cc1 (stereo unspecified) | – | – | – | – | – | – | ·
COc1ccc(NC(=O)Nc2ccc(O)c3ccccc23)cc1 | – | · | 67.4 | – | – | · | 4.3
Cc1cc(N/N=C/c2ccc(O)c(C)c2O)nc(-c2ccccc2O)n1 | – | – | 47 | – | – | 32 | –
N#Cc1cc([N+](=O)[O-])c(-n2nnc3ccccc32)c([N+](=O)[O-])c1 | – | – | 94 | – | – | – | –
Cc1ccc(-c2nnc(Sc3nc4ccccc4o3)c3ccccc23)cc1 | – | – | 77 | – | – | – | 0.93
CC1(C(=O)Nc2ccc3c(c2)OCO3)Cc2c(-c3ccc4c(c3)OCO4)ccnc2O1 (stereo unspecified) | · | – | · | · | · | – | ·
